In the supplement of paper PMC3724861:
This is one part of a sample in which hits are shown more often than they occur. The hit rate among all sequences tested is not known here. Unmarked numbers belong to inactive results.

Each sequence was assayed on T1, Caupolican (Caup) homeodomain DNA-binding domain (assay: PBM E-score (8-mer, recovered from the published 9-mer minima) (E-score (dimensionless, -0.5 to 0.5)); Drosophila protein; higher = stronger relative binding preference, active = 0.31 or more).
T1 sequence: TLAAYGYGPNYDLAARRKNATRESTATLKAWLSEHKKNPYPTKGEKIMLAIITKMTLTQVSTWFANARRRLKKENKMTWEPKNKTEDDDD
Description: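 Protein binding microarray (PBM): in vitro transcribed/translated Caupolican (Caup) homeodomain DNA-binding domain (residues 214-303) applied at 100 nM to a universal 8-mer PBM array (Agilent AMADID 015681). The 8-mer enrichment score (E-score, range -0.5 to 0.5) was computed, and each 9-mer score is the minimum E-score of its two constituent 8-mers. The E-score is the same for a 9-mer and its reverse complement; 0.31 is the stated binding threshold.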

| Sequence | PBM E-score |
| --- | --- |
| TGTATACA | ≥ 0.356 (active) |
| CACATGGG | -0.0556 |
| AAGTCTGT | 0.139 |
| CGCATGTC | 0.348 (active) |
| AACCGGCG | -0.0557 |
| AGTGCGCC | -0.17 |
| AATATTTC | 0.0671 |
| CCCTTACA | 0.152 |
| ACAACATC | 0.356 (active) |
| ACCAGGCT | -0.045 |
| CGATTGAA | 0.0347 |
| ATGATGAA | 0.158 |
| AGGAAGGA | -0.0149 |
| CTGTTCAC | 0.147 |
| CTGTAATA | 0.193 |
| GACATAGA | 0.187 |
| ATATACAC | 0.348 (active) |
| ATACACCG | 0.184 |
| CAGGCCTC | -0.158 |
| AATCGTGA | 0.102 |
| GAATGACA | 0.259 |
| ATGGTACA | 0.32 (active) |
| ACAGGCGT | -0.013 |
| AGCCGAAT | -0.0412 |
| TGTAGTAA | 0.376 (active) |

| Sequence | PBM E-score |
| --- | --- |
| CATGAAGG | 0.0126 |
| AGAGTCGG | -0.0944 |
| GAGTAATA | 0.167 |
| CAATGTAG | 0.182 |
| CCTGTATC | 0.125 |
| TATGTCCA | 0.214 |
| CTGAAACC | -0.0654 |
| AAATCCAG | 0.0354 |
| AGACATAA | 0.217 |
| GAGTAACC | -0.034 |
| GTTGTTAA | 0.349 (active) |
| CAACAAAG | 0.159 |
| ACAAGCAT | 0.377 (active) |
| AGAACAGA | 0.16 |
| AGACATAT | 0.264 |
| AATGTTTA | 0.213 |
| CGATATTC | -0.0778 |
| CGAGCTCA | -0.105 |
| AAAACATC | 0.305 |
| GAATGTCA | 0.169 |
| AGAACAAA | 0.191 |
| TAATACAA | 0.278 |
| AAAGTTGT | 0.17 |
| ACAACAGG | 0.192 |
| AACAAAAC | 0.179 |

| Sequence | PBM E-score |
| --- | --- |
| TACATCAA | 0.331 (active) |
| ACGAACAG | 0.137 |
| TAGTAACA | ≥ 0.316 (active) |
| AACACGGT | 0.351 (active) |
| ATAGGCGA | -0.0622 |
| CCTGTTCC | 0.0821 |
| CGCTTGTC | 0.272 |
| CACATGAC | 0.242 |
| GTTAACAA | 0.296 |
| GACAAGAC | 0.325 (active) |
| CTTGTACA | 0.44 (active) |
| CCGGGTCA | -0.18 |
| CCCGTGAA | -0.0554 |
| AACACGAC | 0.321 (active) |
| CAGCACGG | -0.0332 |
| AAATACTT | 0.1 |
| TACAAACA | ≥ 0.368 (active) |
| AAACAACT | 0.246 |
| ACAAGTAG | 0.351 (active) |
| ATCTGATG | 0.072 |
| GCATAACA | 0.255 |
| ACATTACT | 0.227 |
| AAGTTGAC | 0.0758 |
| CATAGAGA | 0.113 |
| AATCATGT | 0.42 (active) |

| Sequence | PBM E-score |
| --- | --- |
| CAACAAGA | 0.241 |
| AGGGTATC | -0.045 |
| TACAAGGA | 0.352 (active) |
| AGTGACAT | 0.354 (active) |
| ACTCCTTG | 0.0436 |
| TTGTACAA | ≥ 0.44 (active) |
| AAGCCTAC | -0.0275 |
| CGTATGTA | 0.289 |
| GTACAAAA | 0.323 (active) |
| CTGCCGTC | -0.128 |
| GAATAACA | 0.301 |
| AATATAGA | 0.138 |
| GAAACCCA | 0.0044 |
| GTATGTTA | 0.321 (active) |
| GGGTGTGA | -0.0838 |
| AAGATGGT | 0.109 |
| TAACACGA | 0.323 (active) |
| TTACAAAA | 0.203 |
| AGTATACT | 0.163 |
| GCGCCACA | -0.129 |
| CCTGGCTA | -0.0965 |
| AGCGTCGA | 0.017 |
| CCAGTTCC | -0.2 |
| TGCATGAA | 0.126 |
| CCTACATC | 0.144 |

| Sequence | PBM E-score |
| --- | --- |
| AATGTATG | 0.243 |
| GTAGATAA | 0.14 |
| AATTGCAT | 0.0474 |
| CCCTGTAC | 0.158 |
| CCGACGCG | -0.167 |
| AAGCCAGG | -0.171 |
| CAACTCAC | 0.0566 |
| AAGTCAGG | -0.109 |
| CGTAGGTC | -0.0431 |
| CACGGTCC | -0.0957 |
| TGAACACA | 0.309 |
| CAAAGCGC | -0.207 |
| GATGTTTA | 0.247 |
| ACAAGGTA | 0.335 (active) |
| ACATACAG | 0.247 |
| GACATAAC | 0.325 (active) |
| TTTGAAAA | 0.105 |
| CGAACCCC | -0.249 |
| CCAGACAC | 0.05 |
| ATTAGAGG | -0.11 |
| GAACACGC | 0.254 |
| GAAATAAA | 0.0685 |
| CTGACACA | 0.2 |
| CTCGTGTA | 0.27 |
| CCACAGAA | -0.00495 |

| Sequence | PBM E-score |
| --- | --- |
| ATGTTCAC | 0.334 (active) |
| AGACAACG | 0.231 |
| CATAGTGA | 0.155 |
| AAACACTT | 0.153 |
| AATGAACC | -0.0632 |
| GAGAACAC | 0.236 |
| GTCAACAA | 0.285 |
| ATAACACG | ≥ 0.334 (active) |
| CCGCAGCC | -0.25 |
| CAAGTTCA | 0.0645 |
| ACGTGTTG | 0.347 (active) |
| ATGTCACC | 0.279 |
| TTAAACAA | 0.23 |
| ACTATGTG | 0.131 |
| GCATTAGC | -0.144 |
| TAATTAAA | 0.191 |
| GCCGTGTA | 0.341 (active) |
| AGGTTCAC | -0.0392 |
| AAAACAAC | 0.214 |
| ATGTACGG | 0.211 |
| ATGAACAA | 0.286 |
